# From PubChem BioAssay (NCI)
# Compounds without any hit were thinned out: in the full panel of roughly 83,000, 20% have a hit.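 Step 1: grow cells in 96-well plates. Step 2: add test compound at a single concentration. Step 3: incubate 48 h. Step 4: record percent growth.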 Unmarked numbers belong to inactive results. The source made the active and inactive calls. How the source made its calls: active means growth percent below 10; inactive means the rest.
# Experiments:
# Assay in all cases: NCI-60 one-dose screen, 48 h (100 = growth as untreated, 0 = no growth, -100 = all killed)
# Conditions in all cases: 10 µM unless noted
# HCT-15 colon = tested on: HCT-15 colon
# HT29 colon = tested on: HT29 colon
# SNB-75 CNS = tested on: SNB-75 CNS
# SNB-19 CNS = tested on: SNB-19 CNS
# U251 CNS = tested on: U251 CNS
# PC-3 prostate = tested on: PC-3 prostate
# SK-MEL-5 melanoma = tested on: SK-MEL-5 melanoma
# UACC-62 melanoma = tested on: UACC-62 melanoma
# LOX IMVI melanoma = tested on: LOX IMVI melanoma
# SK-MEL-28 melanoma = tested on: SK-MEL-28 melanoma
Compound,growth (HCT-15 colon),growth (HT29 colon),growth (SNB-75 CNS),growth (SNB-19 CNS) [%],growth (U251 CNS),growth (PC-3 prostate),growth (SK-MEL-5 melanoma),growth (UACC-62 melanoma),growth (LOX IMVI melanoma),growth (SK-MEL-28 melanoma)
CC(C)(C)n1nnnc1C(Nc1cccc2c1OCO2)c1cc2cccc3ccc4cccc1c4c32 (stereo not given),71%,81.2%,115%,83.5,85.9%,59.4%,85%,65.3%,86.7%,94.4%
C#C[C@]1(O)CC[C@H]2[C@@H]3CC=C4c5sc(-c6ccc(C)cc6)nc5CC[C@]4(C)[C@H]3CC[C@@]21C,-2.81% (active),98%,-8.57% (active),10.9,8.46% (active),-19.9% (active),-75.7% (active),2.15% (active),-60.8% (active),-57.2% (active)
COc1cc(/C=N/NC(=O)c2cn(C3CC3)c3c(OC)c(N4CC5CCCNC5C4)c(F)cc3c2=O)ccc1O (stereo not given),32%,-0.257% (active),106%,26.2,-67% (active),45.1%,95.4%,91.5%,-83.5% (active),94.4%
COc1ccc(Cn2cc3c(c2-c2cc(OC)c(OC)c(OC)c2)CCc2c(CN4CCOCC4)noc2-3)cc1,15.3%,11.7%,18%,27.1,27.9%,31.9%,17.3%,19.1%,33.5%,60.7%
Nc1ncc(-c2ccc3ncnc(N4CCc5cc(F)c(F)cc54)c3c2)cn1,23.1%,33.1%,27.3%,43.1,41.2%,17.7%,16.2%,9.67% (active),11.1%,33.2%
Cc1ccc(NC(=O)CNc2cc(C(N)=O)cc(F)c2C)c(Cl)c1,103%,114%,48.4%,101,106%,85.7%,97.1%,81.5%,94.1%,99.5%
NS(=O)(=O)c1ccc(Nc2nc(Nc3ccccc3)nc3nnc(SCC(=O)NC4CCCCC4)n23)cc1,104%,113%,115%,101,104%,98.5%,105%,92.3%,101%,105%
Cn1cc(-c2nc(N)nnc2-c2c[nH]c3ccc(Br)cc23)c2cc(Br)ccc21,29.8%,14.1%,55.8%,43.1,27.9%,20.2%,42.9%,27.4%,44%,60.1%
C=C(C)[C@@H]1CC[C@]2(COCCCNCCC#N)CC[C@]3(C)[C@H](CC[C@@H]4[C@@]5(C)CC[C@H](OCCCNCCC#N)C(C)(C)[C@@H]5CC[C@]43C)[C@@H]12,47%,49.9%,54.4%,83.5,70.9%,42.5%,15%,69.1%,-1.84% (active),90.5%
COc1ccc(-n2c(SCc3nnc(NC(=O)c4ccc(Br)cc4)s3)nc3cc(OC)c(OC)cc3c2=O)cc1,85.1%,104%,93.4%,89.6,86.3%,87.9%,91.8%,91.4%,90.5%,88.7%
COc1ccccc1N1CCN(C2=CC(=O)C(C)=C(C)C2=O)CC1,100%,104%,102%,104,98.1%,95.9%,99.4%,99.5%,94.8%,119%
Cc1nc2ncc(-c3ccc4ncnc(NCc5ccccc5)c4c3)cc2[nH]1,103%,82.8%,13%,67.7,75.4%,40.8%,82.8%,64.3%,41.3%,63.1%
O=S(=O)(NCCNc1nccc(-n2cnc3ccccc32)n1)c1ccc(C(F)(F)F)cc1,60.7%,68%,46.8%,69.8,69.6%,45.5%,8.48% (active),42.4%,57.4%,77.2%
O=C(CNc1nc(-c2cccc([N+](=O)[O-])c2)cs1)Nc1cccc(Cl)c1,98.4%,116%,101%,99.5,106%,98.5%,103%,92.7%,115%,104%
Brc1ccccc1/C=N/Nc1nc(N/N=C/c2ccccc2Br)nc(N2CCOCC2)n1,81.1%,74%,132%,101,96.5%,84%,69.6%,102%,103%,99.3%
CNC(=O)c1c(NC(=O)c2cccc(C(F)(F)F)c2F)sc2c1CCC(=O)C2,5.54% (active),9.35% (active),0.105% (active),16.5,4.78% (active),14.9%,-83.7% (active),7.56% (active),16%,47.8%
